In PubChem BioAssay AID778 (Sanford-Burnham Center for Chemical Genomics, 2007):
The campaign covered roughly 96,000 compounds. About 20,000 (21%) were called active. These entries were drawn from the full list. A number with no mark means an inactive call.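 Rule for the calls: active = CYP2C19 inhibition above a set limit at 5 µM in the primary screen (cut at about 50% in these data); inactive = the rest.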

What follows are compounds tested against Cytochrome P450 2C19 (Homo sapiens) (UniProt P33261) (assay: blockers of cytochrome P450 2C19 activity – biochemical, luminescence, ADME assay, primary screen (AID 778;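 note: plate controls were negative control wells for no effect and 2.5 mM tranylcypromine positive control for full effect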)). Conditions: CYP2C19 Supersomes, luciferin-H EGE luminescence, 30 min; at 5 µM; stronger effect = higher value.
Cytochrome P450 2C19 (Homo sapiens), sequence (P33261 whole entry, looked up): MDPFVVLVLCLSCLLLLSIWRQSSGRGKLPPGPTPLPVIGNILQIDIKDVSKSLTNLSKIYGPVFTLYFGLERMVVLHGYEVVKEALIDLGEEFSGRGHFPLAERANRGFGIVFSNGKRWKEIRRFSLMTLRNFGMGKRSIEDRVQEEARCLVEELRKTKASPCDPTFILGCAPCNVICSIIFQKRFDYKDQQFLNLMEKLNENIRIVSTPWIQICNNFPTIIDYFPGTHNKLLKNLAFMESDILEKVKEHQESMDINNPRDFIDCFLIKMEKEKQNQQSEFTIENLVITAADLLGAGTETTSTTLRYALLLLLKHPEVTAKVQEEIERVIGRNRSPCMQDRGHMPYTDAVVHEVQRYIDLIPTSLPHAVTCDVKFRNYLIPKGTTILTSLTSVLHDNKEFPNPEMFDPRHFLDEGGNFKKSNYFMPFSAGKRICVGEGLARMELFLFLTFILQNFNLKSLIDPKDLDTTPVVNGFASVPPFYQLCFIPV

In order of falling inhibition:
1. COC(=O)CN1C(C)=Nc2ccc(Br)cc2C1c1ccccc1 (configuration not stated)  43.4%
2. CC(=O)c1cccc(S(=O)(=O)N2CCC(n3nnc4cc(F)ccc43)CC2)c1  43.1%
3. O=S(=O)(c1cccc(-c2nnc(SC(F)F)n2-c2ccccc2)c1)N1CCCCC1  41.6%
4. CCOC(=O)CN1CC23C=CC(O2)C(C(=O)Nc2ccc(F)cc2)C3C1=O (configuration not stated)  40.7%
5. COc1ccccc1Cc1nc(-c2ccc(C)cc2)no1  35.6%
6. Cc1cc2cc(CN(Cc3cccs3)Cc3nnnn3CC3CCCO3)c(=O)[nH]c2cc1C (configuration not stated)  34.3%
7. CC(C)(C)n1nnnc1C(c1cccs1)N(Cc1cccnc1)CC1CCCO1 (configuration not stated)  31.5%
8. Cc1ccc(-c2nc(C)sc2CC(=O)O)cc1  29.8%
9. Cc1cc(N)n2nc(-c3ccc(C(C)(C)C)cc3)cc2n1  26.1%
10. O=P(O)(CP(=O)(c1ccccc1)c1ccccc1)c1ccccc1O  22.6%
11. NC(=O)COc1ccc(/C=N/NC(=O)C2CCCN2S(=O)(=O)c2ccc(Cl)cc2)cc1 (configuration not stated)  19.2%
12. COc1ccc(N(Cc2cc3cc(OC)ccc3[nH]c2=O)S(C)(=O)=O)cc1  18.7%
13. CCNC(=S)NNC(=O)Cc1ccccc1  18.2%
14. Cc1ccc(CNC(=O)CCNC(=O)Cn2ccc3ccccc3c2=O)cc1  17.4%
15. Cc1ccc(S(=O)(=O)NCC(C)NS(C)(=O)=O)cc1 (configuration not stated)  16.9%
16. CC(C)CNC(=S)NNC(=O)c1ccccc1OC(F)F  16.6%
17. CC(Sc1nnc(Cc2ccc([N+](=O)[O-])cc2)o1)C(N)=O (configuration not stated)  16.6%
18. CCSC1(SCC)N=C(N)C2(C#N)C(c3ccccc3)NC(C)=CC12C#N (configuration not stated)  16.1%
19. COC(=O)c1oc2ccc(Br)cc2c1NC(C)=O  14.7%
20. O=C(CSCc1ccc([N+](=O)[O-])cc1)Nc1cccc(C(=O)Nc2ccccc2C(=O)O)c1  14.5%
21. CSc1ccc(Cl)c(C(=O)OCC(=O)N2CC(C)OC(C)C2)c1 (configuration not stated)  12.4%
22. O=C1CC(c2cccc(Br)c2)C2=C(CCCC2=O)N1 (configuration not stated)  11.9%
23. COc1ccc(NC(=O)ON=C2c3ccccc3-c3ccccc32)cc1  11.6%
24. CCOC(=O)C1CCN(C(=O)C2CCN(S(=O)(=O)N3CCCC3)CC2)CC1  10.9%
25. CCOc1ccc2[nH]c(=O)c(CN(Cc3nnnn3Cc3ccccc3)CC3CCCO3)cc2c1 (configuration not stated)  8.7%
26. O=C(Cc1ccccc1)N/N=C/c1ccc(Cl)cc1Cl  7.9%
27. CCN(CC)c1ccc(NC(=O)c2ccc(Cl)nc2)cc1  7.7%
28. O=C(O)[C@@H]1CCCN1c1ncnc2sc3c(c12)CCC3  6.9%
29. O=C(CCl)NNc1cccc(Cl)n1  6.7%
30. Nc1c(C(=O)NCc2ccccc2)nnn1Cc1cccc(Cl)c1  6.4%
31. CCCCC(=O)N/N=C(\C)CC(=O)Nc1cc(Cl)ccc1OC  6.1%
32. CC(C)=CC(=O)Nc1nnc(-c2ccc(F)cc2)s1  4.7%
33. O=C(CC1Nc2ccccc2NC1=O)Nc1ccccc1 (configuration not stated)  2.9%
34. COC(=O)c1cc(NC(=O)C2C3C=CC(C3)C2C(=O)O)cc(C(=O)OC)c1 (configuration not stated)  2.5%
35. O=C(CNC(=O)Cc1ccccc1)NCC(=O)OCC(=O)c1ccccc1Cl  1.6%
36. CS(=O)(=O)c1ccc2nc(NC(=O)C3C4C=CC(C4)C3C(=O)O)sc2c1 (configuration not stated)  0.7%
37. CCC(C)(C)n1nnnc1CN1CCN(c2nc3ccc(C)cc3cc2C#N)CC1  0.3%
38. O=C(NCc1ccco1)c1nc2ncccn2n1  -0.7%
39. CCC(=O)Nc1ccc(C(=O)Nc2ccc3c(c2)C(=O)N(CC2CCCO2)C3=O)cc1 (configuration not stated)  -1%
40. CCOCCOCCC(C(=O)O)P(=O)(c1ccccc1)c1ccccc1 (configuration not stated)  -2.4%
41. O=C(O)CCCC(=O)Nc1ccccc1-n1ccnc1  -4.7%
42. CN1C(=O)C(CC(N)=O)N(NC(=O)c2ccc(Cl)cc2)C1=S (configuration not stated)  -7.8%
43. COc1ccc(Cl)cc1NC(=O)c1oc(C)nc1C  -9%
44. COc1cccc(Nc2ncccc2C(=O)O)c1  -9.2%
45. O=C(Cn1cnc2c(cnn2-c2ccccc2)c1=O)NCc1ccccc1  -10.8%
46. CC(=O)c1c(C)c[nH]c1C  -14.8%
47. Nc1c(C(=O)NCc2ccccc2)sc2nc3c(cc12)C(=O)CCC3  -16.5%
48. CN1CCN(Cc2nc3c(c(=O)n(C)c(=O)n3C)n2Cc2cccc3ccccc23)CC1  -17.1%
49. CCn1c(=O)cc(O)c2ccccc21  -18.1%
50. CCOC(=O)C1CCN(C(=O)C2CCN(S(=O)(=O)CC)CC2)CC1  -18.2%

In the case of `CN(C)Cc1ccccc1C1(O)c2ccccc2CSc2ccccc21` (configuration not stated), the inhibition is reported as 67.5% (active).
In the case of `O=C(CCN1c2ccccc2Sc2ccccc21)Nc1ccccc1`, the inhibition is reported as 80.2% (active).
With `COc1ccc2[nH]c(=O)c(CN(Cc3nnnn3CCc3ccccc3)CC3CCCO3)cc2c1` (configuration not stated) the inhibition was 77.7% (active).
With `Cc1cc(C)c2cc(CN(Cc3cccs3)Cc3nnnn3CC3CCCO3)c(=O)[nH]c2c1` (configuration not stated) the inhibition was 84.5% (active).
In the case of `COC(=O)C1=C(C)N(C)C(C)=C(C(=O)OC)C1c1cccc(Br)c1`, the inhibition is reported as 79.2% (active).
`Cc1occc1C(=O)NNC(=S)NCC(C)C` was tested, and the inhibition was 74.6% (active).
`O=S(=O)(c1cccc(S(=O)(=O)N2CCC(n3nnc4ccccc43)CC2)c1)N1CCCCC1` was tested, and the inhibition was 94.7% (active).
`COc1ccc(Cl)cc1NC(=O)CN(C)C(=O)CNC(=O)C12CC3CC(CC(C3)C1)C2` was tested, and the inhibition was 67.9% (active).
In the case of `COc1ccccc1CNS(=O)(=O)c1ccc(C)cc1`, the inhibition is reported as 92.5% (active).
`CCOC(=O)C1CCN(C(=O)Nc2ccc(Cl)cc2)CC1` was tested, and the inhibition was 63.1% (active).
For `CSc1ccc(/C=N\NC(=O)COc2ccc(Cl)cc2Br)cc1`, the inhibition was 76.4% (active).
`CC(C)COC(=O)c1ccc(NC(=O)C2C3C=CC(C3)C2C(=O)O)cc1` (configuration not stated) was tested, and the inhibition was 54.2% (active).
